Test results: PubChem BioAssay (NCI)
Compounds without any hit were thinned out: in the full panel of roughly 79,000, 15% have a hit. Unmarked numbers belong to inactive results. Calls of active or inactive are those of the source. No stated cut-off is given here; in the data, active means growth inhibition above about 70%; inactive means the rest.

Columns and labels:
[1] = NCI Yeast Anticancer Drug Screen. Data for the wt2 strain (AID 169); settings: S. cerevisiae wt2 strain growth inhibition, active compounds read high
Outline: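 Treated yeast vs. vehicle-treated yeast: growth inhibition determined.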

[2] = NCI Yeast Anticancer Drug Screen. Data for the mlh1 strain (AID 171);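 further: 0% = growth of vehicle-treated control cultures of the same strain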; settings: S. cerevisiae mlh1 strain growth inhibition, active compounds read high
Outline: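 A yeast strain with a defined genetic lesion serves as the test organism. Cultures receive compound or vehicle, and growth is measured.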

[3] = NCI Yeast Anticancer Drug Screen. Data for the sgs1 strain (AID 173);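 further: 0% = growth of vehicle-only control cultures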; settings: S. cerevisiae sgs1 mutant, active compounds read high
Outline: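 A genetically defined yeast mutant is incubated with the test compound, and its growth is compared to that of the same strain given vehicle.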

[4] = NCI Yeast Anticancer Drug Screen. Data for the mlh1 rad18 strain (AID 175); settings: S. cerevisiae mlh1 rad18 strain growth inhibition, active compounds read high
Outline: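 Steps: expose repair-defective yeast to compound; measure growth; express inhibition against vehicle-treated controls.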

[5] = NCI Yeast Anticancer Drug Screen. Data for the rad18 strain (AID 177); settings: S. cerevisiae rad18 mutant growth inhibition, active compounds read high
Outline: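 Measured value is growth inhibition of a yeast strain bearing a DNA repair alteration, referenced to vehicle-treated cells.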

[6] = NCI Yeast Anticancer Drug Screen. Data for the rad52 strain (AID 147);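 further: 0% = growth of vehicle-treated control cultures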; settings: S. cerevisiae rad52 mutant growth inhibition, active compounds read high
Outline: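 Here a repair-compromised yeast strain receives each compound; its growth is then quantified and normalised to vehicle-only controls.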

[7] = NCI Yeast Anticancer Drug Screen. Data for the wt1 strain (AID 149);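 further: 0% = growth of vehicle-treated wt1 cultures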; settings: S. cerevisiae wt1 strain (SPY 50644) growth inhibition, active compounds read high
Outline: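 Each compound is tested on wt1 yeast and the loss of growth versus vehicle gives the inhibition value.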

[8] = NCI Yeast Anticancer Drug Screen. Data for the rad50EPP+ strain (AID 151);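 further: 0% = growth of vehicle-treated control cultures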; settings: S. cerevisiae rad50 mutant strain, active compounds read high
Outline: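 Read-out is yeast growth inhibition relative to vehicle; cells used were the rad50EPP+ strain.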

[9] = NCI Yeast Anticancer Drug Screen. Data for the mgt1 strain (AID 153); settings: S. cerevisiae mgt1 mutant growth inhibition, active compounds read high
Outline: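 Measured: inhibition of mgt1 yeast growth by compound, normalized to vehicle-treated cultures.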

[10] = NCI Yeast Anticancer Drug Screen. Data for the rad50 strain (AID 155);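 further: 0% = growth of vehicle-only cultures of the same strain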; settings: S. cerevisiae rad50 strain growth inhibition, active compounds read high
Outline: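 Vehicle-treated cultures provide the reference for the growth inhibition reported for compound-exposed, repair-deficient yeast.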

[11] = NCI Yeast Anticancer Drug Screen. Data for the mec2-1 strain (AID 157); settings: S. cerevisiae mec2-1 strain, active compounds read high
Outline: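 Using mec2-1 yeast: add compound, measure growth, express inhibition versus vehicle-treated cultures.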

[12] = NCI Yeast Anticancer Drug Screen. Data for the rad14 strain (AID 159);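 further: 0% = growth of vehicle-treated control cultures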; settings: S. cerevisiae rad14 strain growth inhibition, active compounds read high
Outline: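 Inhibition of growth is reported for a repair-deficient yeast mutant following compound treatment, calculated relative to cultures that received vehicle.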

[13] = NCI Yeast Anticancer Drug Screen. Data for the sgs1 mgt1 strain (AID 161);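 further: 0% = growth of cultures given vehicle only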; settings: S. cerevisiae sgs1 mgt1 strain, active compounds read high
Outline: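 Growth of a repair-deficient yeast mutant was monitored after compound treatment and expressed as inhibition relative to vehicle-treated cultures.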

[14] = NCI Yeast Anticancer Drug Screen. Data for the CLN2oe strain (AID 163);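 further: 0% = growth of vehicle-only control cultures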; settings: S. cerevisiae CLN2oe strain, active compounds read high
Outline: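 Whole-cell yeast growth assay. A strain engineered for altered cell-cycle control received compound, and inhibition relative to vehicle-treated cultures was recorded.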

[15] = NCI Yeast Anticancer Drug Screen. Data for the cln2 rad14 strain (AID 165);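 further: 0% = growth equal to vehicle treated cultures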; settings: S. cerevisiae cln2 rad14 strain, active compounds read high
Outline: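 Yeast strain cln2 rad14, bearing defects in cell cycle control and DNA repair, serves as the test system; values reflect growth inhibition compared with vehicle.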

[16] = NCI Yeast Anticancer Drug Screen. Data for the bub3 strain (AID 167); settings: S. cerevisiae bub3 mutant strain, active compounds read high
Outline: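 Mutant yeast screening strain plus compound; vehicle-treated cultures serve as the 0% inhibition reference.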

[17] = at 5.0 µM (retest, dose inferred, filed as 0.5)
[18] = at 50.0 µM (retest, dose inferred, filed as 5.0)

## Fc1ccc(NC(=S)SCc2ccc3c(c2)OCO3)cc1F
[1]; at 1.2 µM
  growth inhibition: -2%
[1]; at 3.7 µM
  growth inhibition: 19%
[1]; at 11.0 µM
  growth inhibition: 58%
[1]; at 33.0 µM
  growth inhibition: 99% (active)
[1]; at 100.0 µM
  growth inhibition: 94% (active)
[2]; at 1.2 µM
  growth inhibition: -29%
[2]; at 3.7 µM
  growth inhibition: -28%
[2]; at 11.0 µM
  growth inhibition: 53%
[2]; at 33.0 µM
  growth inhibition: 99% (active)
[2]; at 100.0 µM
  growth inhibition: 96% (active)
[3]; at 1.2 µM
  growth inhibition: -17%
[3]; at 3.7 µM
  growth inhibition: -13%
[3]; at 11.0 µM
  growth inhibition: 59%
[3]; at 33.0 µM
  growth inhibition: 99% (active)
[3]; at 100.0 µM
  growth inhibition: 96% (active)
[4]; [17]
  growth inhibition: 6%
[4]; [18]
  growth inhibition: 98% (active)
[4]; at 50.0 µM
  growth inhibition: 90.5% (active)
[5]; at 1.2 µM
  growth inhibition: 20%
[5]; at 3.7 µM
  growth inhibition: 34%
[5]; at 11.0 µM
  growth inhibition: 73% (active)
[5]; at 33.0 µM
  growth inhibition: 100% (active)
[5]; at 100.0 µM
  growth inhibition: 98% (active)

## CCCCCCCCCC/C=C\C(=O)O
[6]; at 1.2 µM
  growth inhibition: -3%
[6]; at 3.7 µM
  growth inhibition: -1%
[6]; at 11.0 µM
  growth inhibition: -9%
[6]; at 33.0 µM
  growth inhibition: -13%
[6]; at 100.0 µM
  growth inhibition: 97% (active)
[7]; at 1.2 µM
  growth inhibition: -12%
[7]; at 3.7 µM
  growth inhibition: -18%
[7]; at 11.0 µM
  growth inhibition: -35%
[7]; at 33.0 µM
  growth inhibition: -23%
[7]; at 100.0 µM
  growth inhibition: 97% (active)
[8]; at 1.2 µM
  growth inhibition: 0%
[8]; at 3.7 µM
  growth inhibition: -1%
[8]; at 11.0 µM
  growth inhibition: 0%
[8]; at 33.0 µM
  growth inhibition: 62%
[8]; at 100.0 µM
  growth inhibition: 75% (active)
[9]; at 1.2 µM
  growth inhibition: -36%
[9]; at 3.7 µM
  growth inhibition: -10%
[9]; at 11.0 µM
  growth inhibition: -22%
[9]; at 33.0 µM
  growth inhibition: -9%
[9]; at 100.0 µM
  growth inhibition: 98% (active)
[10]; at 1.2 µM
  growth inhibition: 15%
[10]; at 3.7 µM
  growth inhibition: 10%
[10]; [17]
  growth inhibition: 39%
[10]; at 11.0 µM
  growth inhibition: -5%
[10]; at 33.0 µM
  growth inhibition: 8%
[10]; [18]
  growth inhibition: 68%
[10]; at 50.0 µM
  growth inhibition: 78% (active)
[10]; at 100.0 µM
  growth inhibition: 97% (active)
[11]; at 1.2 µM
  growth inhibition: 4%
[11]; at 3.7 µM
  growth inhibition: 5%
[11]; [17]
  growth inhibition: 36%
[11]; at 11.0 µM
  growth inhibition: -11%
[11]; at 33.0 µM
  growth inhibition: 49%
[11]; [18]
  growth inhibition: 74% (active)
[11]; at 50.0 µM
  growth inhibition: 79.8% (active)
[11]; at 100.0 µM
  growth inhibition: 95% (active)
[12]; at 1.2 µM
  growth inhibition: -3%
[12]; at 3.7 µM
  growth inhibition: -5%
[12]; at 11.0 µM
  growth inhibition: -1%
[12]; at 33.0 µM
  growth inhibition: 38%
[12]; at 100.0 µM
  growth inhibition: 98% (active)
[13]; [17]
  growth inhibition: -18%
[13]; [18]
  growth inhibition: 58%
[13]; at 50.0 µM
  growth inhibition: 88.5% (active)
[14]; at 1.2 µM
  growth inhibition: 15%
[14]; at 3.7 µM
  growth inhibition: 25%
[14]; at 11.0 µM
  growth inhibition: 7%
[14]; at 33.0 µM
  growth inhibition: -20%
[14]; at 100.0 µM
  growth inhibition: 97% (active)
[15]; [17]
  growth inhibition: 67%
[15]; [18]
  growth inhibition: 73% (active)
[15]; at 50.0 µM
  growth inhibition: 46.5%
[16]; at 1.2 µM
  growth inhibition: -6%
[16]; at 3.7 µM
  growth inhibition: -15%
[16]; [17]
  growth inhibition: -7%
[16]; at 11.0 µM
  growth inhibition: -29%
[16]; at 33.0 µM
  growth inhibition: -10%
[16]; [18]
  growth inhibition: 73% (active)
[16]; at 50.0 µM
  growth inhibition: 85.8% (active)
[16]; at 100.0 µM
  growth inhibition: 97% (active)
[1]; at 1.2 µM
  growth inhibition: -14%
[1]; at 3.7 µM
  growth inhibition: -15%
[1]; at 11.0 µM
  growth inhibition: -18%
[1]; at 33.0 µM
  growth inhibition: -7%
[1]; at 100.0 µM
  growth inhibition: 97% (active)
[2]; at 1.2 µM
  growth inhibition: -10%
[2]; at 3.7 µM
  growth inhibition: -4%
[2]; at 11.0 µM
  growth inhibition: -20%
[2]; at 33.0 µM
  growth inhibition: 10%
[2]; at 100.0 µM
  growth inhibition: 97% (active)
[3]; at 1.2 µM
  growth inhibition: -7%
[3]; at 3.7 µM
  growth inhibition: -5%
[3]; at 11.0 µM
  growth inhibition: -9%
[3]; at 33.0 µM
  growth inhibition: 19%
[3]; at 100.0 µM
  growth inhibition: 98% (active)
[4]; [17]
  growth inhibition: 37%
[4]; [18]
  growth inhibition: 69%
[4]; at 50.0 µM
  growth inhibition: 73.8% (active)
[5]; at 1.2 µM
  growth inhibition: 0%
[5]; at 3.7 µM
  growth inhibition: 1%
[5]; at 11.0 µM
  growth inhibition: -5%
[5]; at 33.0 µM
  growth inhibition: 19%
[5]; at 100.0 µM
  growth inhibition: 97% (active)
